CYP2C9 inhib = blocks human cytochrome P450 2C9; P11712; inhibition, % at 5 µM; hit rate 20% among 96,000; CYP2C9 Supersomes, luciferin-H conversion, luminescence;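 active = blocking of liver enzyme CYP2C9 beyond about 50% at 5 µM, limit read from the data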
Target sequence (P11712 whole entry, looked up): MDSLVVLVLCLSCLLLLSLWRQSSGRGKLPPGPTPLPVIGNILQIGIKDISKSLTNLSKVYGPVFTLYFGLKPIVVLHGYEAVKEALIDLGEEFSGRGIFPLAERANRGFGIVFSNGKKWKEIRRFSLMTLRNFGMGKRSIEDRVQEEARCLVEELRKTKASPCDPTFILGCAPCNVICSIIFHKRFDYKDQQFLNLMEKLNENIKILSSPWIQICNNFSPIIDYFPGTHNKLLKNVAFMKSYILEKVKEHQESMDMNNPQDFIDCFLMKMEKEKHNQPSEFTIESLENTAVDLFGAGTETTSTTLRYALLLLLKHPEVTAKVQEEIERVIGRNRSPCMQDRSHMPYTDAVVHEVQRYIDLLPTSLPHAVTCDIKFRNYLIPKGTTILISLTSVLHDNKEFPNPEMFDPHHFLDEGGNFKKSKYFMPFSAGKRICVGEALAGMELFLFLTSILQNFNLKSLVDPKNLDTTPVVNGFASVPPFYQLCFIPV
CYP2C19 inhib = human CYP2C19 inhibition. P33261. CYP2C19 Supersomes, luciferin-H EGE luminescence, 30 min. inhibition, % at 5 µM. hit rate 21% among 96,000. AID 778;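 active = CYP2C19 inhibition above a set limit at 5 µM in the primary screen, cut at about 50% in these data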;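 also: plate controls were negative control wells for no effect and 2.5 mM tranylcypromine positive control for full effect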
CYP2C19 act = increases human CYP2C19 enzyme activity | AID 1025 | P33261 | activation factor at 5 µM | recombinant CYP2C19, luciferin-H EGE luminescence; hits give high values; 0 = fully inhibited enzyme, 1 = untreated enzyme | 96,000 tested, under 10 active;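 active = activation factor of at least 2 at 5 µM in the primary screen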;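 also: 0 = wells with 2.5 mM tranylcypromine and 1 = vehicle-only wells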
CYP2C9 activ = increases human cytochrome P450 2C9 activity; P11712; recombinant CYP2C9, luciferin-H conversion, luminescence; hits give high values; factor 1 = untreated enzyme, 0 = blocked; activation factor at 5 µM; hit rate 1.4% among 96,000;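 active = activation factor of 2 or more for CYP2C9 at a 5 µM dose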;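 also: 0 = sulfaphenazole-blocked wells and 1 = vehicle-only wells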
Measles CPE = protection of cells from measles virus; hit rate 1.5% among 140,000; Measles virus-infected cells, CPE protection, absorbance; protection (pct of control), % at 4 µM; in the data active = protection mostly above about 24%, no sharp cut-off; inactive = mostly below about 26%
Active calls of the source: *. Only some compounds are listed: those with a hit (about 22% of all), similar ones and a draw of the others.

Screening CC1=C(C(=O)OC(C)C)C(c2ccncc2)n2ncnc2N1 (configuration not stated) returned CYP2C9 inhib 46, CYP2C19 inhib 21, CYP2C19 act 0.8, CYP2C9 activ 0.5 and Measles CPE 36.
Screening CC1=C(C(=O)OCc2ccc3c(c2)OCO3)C(c2ccccc2)NC(=O)N1 (configuration not stated) returned CYP2C9 inhib 35, CYP2C19 inhib 37, CYP2C19 act 0.6, CYP2C9 activ 0.7 and Measles CPE 4.
For COc1ccc(Cl)cc1NC(=O)Cc1c(F)cccc1Cl the results were Measles CPE 2.
Screening CCc1ccc(N2C(=O)C3ON(c4ccccc4)C(c4ccco4)C3C2=O)cc1 (configuration not stated) returned CYP2C9 inhib 31, CYP2C19 inhib 8, CYP2C19 act 0.9, CYP2C9 activ 0.7 and Measles CPE 6.
Screening Cc1cc(C)cc(N2C(=O)N(c3ccccc3C)C3CS(=O)(=O)CC32)c1 (configuration not stated) returned CYP2C9 inhib 9, CYP2C19 inhib 94*, CYP2C19 act 0.1, CYP2C9 activ 0.9 and Measles CPE 17.
`CCc1c(C)sc(NC(=O)c2cc(-c3ccco3)on2)c1C#N` gave CYP2C9 inhib -9, CYP2C19 inhib -6, CYP2C19 act 1.1, CYP2C9 activ 1.1 and Measles CPE 9.
Screening C=CCn1cc(C(=O)NCc2ccco2)c(=O)c2cc(S(=O)(=O)N3CCCCCC3)ccc21 returned CYP2C9 inhib 89*, CYP2C19 inhib 44, CYP2C19 act 0.6, CYP2C9 activ 0.1 and Measles CPE 5.
Screening CCCn1c(CCC(=O)Nc2ccccc2Cc2ccccc2)nc2cc(S(=O)(=O)N3CCOCC3)ccc21 returned CYP2C9 inhib 75*, CYP2C19 inhib 28, CYP2C19 act 0.7, CYP2C9 activ 0.2 and Measles CPE 12.
For CCOC(=O)c1sc(C(=O)OCC)c(OCCO)c1OCCO the results were CYP2C9 inhib 16, CYP2C19 inhib -2, CYP2C19 act 1, CYP2C9 activ 0.8 and Measles CPE 15.
COc1ccc(OC)c(N=c2ssnc2Cl)c1 was read as CYP2C9 inhib 94*, CYP2C19 inhib 64*, CYP2C19 act 0.4, CYP2C9 activ 0.1 and Measles CPE 6.
Screening CC(=O)N1c2ccc([N+](=O)[O-])cc2NC(=O)CC1C (configuration not stated) returned Measles CPE 6.
For O=C1NC(=O)/C(=C\c2ccccc2OCc2cccc([N+](=O)[O-])c2)N1 the results were Measles CPE 7.
For Cc1ccccc1OCc1nc(-c2ccc(-n3cccc3)cc2)no1 the results were CYP2C9 inhib 4, CYP2C19 inhib -7, CYP2C19 act 1.1, CYP2C9 activ 1 and Measles CPE 10.
For O=C(/C=C/c1cccc(OCc2ccccc2)c1)c1cccnc1 the results were Measles CPE 17.
COCc1cc(/C=N\NC(=O)c2ccc(Cl)cc2)ccc1OC was read as Measles CPE 7.
Screening O=C(NCCCn1ccnc1)Nc1ccc(Cl)c(Cl)c1 returned CYP2C9 inhib 100*, CYP2C19 inhib 76*, CYP2C19 act 0.2, CYP2C9 activ 0 and Measles CPE 7.
For O=C(NNc1nc(-c2ccccc2)cs1)c1ccccc1 the results were CYP2C9 inhib 53*, CYP2C19 inhib 40, CYP2C19 act 0.6, CYP2C9 activ 0.5 and Measles CPE 19.
For CCOC(=O)CN1C(=O)C(O)(CC(=O)c2cccc(OC)c2)c2ccccc21 (configuration not stated) the results were CYP2C9 inhib 28, CYP2C19 inhib 63*, CYP2C19 act 0.4, CYP2C9 activ 0.7 and Measles CPE 23.
Screening Nn1cc(-c2ccccc2)nc1SCC(=O)N1CCN(S(=O)(=O)c2ccc(Cl)cc2)CC1 returned CYP2C9 inhib 12, CYP2C19 inhib 6, CYP2C19 act 0.9, CYP2C9 activ 0.9 and Measles CPE 23*.
Screening O=C1OCCC1Sc1nnnn1-c1ccccc1 (configuration not stated) returned CYP2C9 inhib -5, CYP2C19 inhib 88*, CYP2C19 act 0.1, CYP2C9 activ 1 and Measles CPE 14.
`O=C(CCc1nc2ccccc2[nH]c1=O)OCC(=O)c1ccc(Cl)cc1` gave Measles CPE 36*.
For O=C(NNS(=O)(=O)c1ccc(F)c(Cl)c1)c1cccc(S(=O)(=O)N2CCOCC2)c1 the results were Measles CPE 4.
CCOC(=O)C1=C(C)C(c2cccc(Oc3ccccc3)c2)NC(=S)N1 (configuration not stated) was read as Measles CPE 21.
`CCCC(C(=O)NC1CCCC1)N(CCCN1CCOCC1)C(=O)c1snc(C(N)=O)c1N` (configuration not stated) gave CYP2C9 inhib 2, CYP2C19 inhib 7, CYP2C19 act 0.9, CYP2C9 activ 1 and Measles CPE 17.
`Cc1ccc2c(c1)N(CC(=O)N1CCc3ccccc3C1)C(=O)CO2` gave CYP2C9 inhib 25, CYP2C19 inhib 84*, CYP2C19 act 0.2, CYP2C9 activ 0.8 and Measles CPE 15.
CCOc1ccc(NC(=O)CN2C(=O)COc3ccc(Cl)cc32)cc1 was read as CYP2C9 inhib -9, CYP2C19 inhib -2, CYP2C19 act 1, CYP2C9 activ 1.1 and Measles CPE 7.
Cn1cc(C(=O)c2ccc(Cl)cc2Cl)cc1C(=O)O was read as CYP2C9 inhib 6, CYP2C19 inhib -7, CYP2C19 act 1.1, CYP2C9 activ 0.9 and Measles CPE 7.
For Cc1ccc(-n2nnnc2SCC(=O)Nc2ccc3c(c2)OCCO3)cc1C the results were Measles CPE 3.
O=C(NN1C(=O)C2C3c4ccccc4C(c4ccccc43)C2C1=O)c1ccc(Cl)cc1 (configuration not stated) was read as Measles CPE 28.
For O=C(Nc1cccc(C(F)(F)F)c1)c1cccnc1N1CCOCC1 the results were Measles CPE 8.
Screening Cc1oc(-c2ccccc2Cl)nc1CSCC(=O)N1CCCC1 returned CYP2C9 inhib 17, CYP2C19 inhib 93*, CYP2C19 act 0.1, CYP2C9 activ 0.8 and Measles CPE 44*.
For Cc1[nH]nc2c1C(c1cn[nH]c1-c1ccc(F)cc1)C(C#N)=C(N)O2 (configuration not stated) the results were CYP2C9 inhib 13, CYP2C19 inhib 15, CYP2C19 act 0.8, CYP2C9 activ 0.9 and Measles CPE 2.
Screening CC1CCc2cc(F)ccc2N1C(=O)CSc1nnc(-c2cccs2)n1C (configuration not stated) returned CYP2C9 inhib -5, CYP2C19 inhib 8, CYP2C19 act 0.9, CYP2C9 activ 1.1 and Measles CPE 17.
Cc1sc2nc(C)n(/N=C/c3ccccc3O)c(=O)c2c1C was read as CYP2C9 inhib -10, CYP2C19 inhib 86*, CYP2C19 act 0.1, CYP2C9 activ 1.1 and Measles CPE 29.
For CCOC(=O)Cn1nc(-c2ccc(F)cc2)oc1=O the results were CYP2C9 inhib 44, CYP2C19 inhib 58*, CYP2C19 act 0.4, CYP2C9 activ 0.6 and Measles CPE 6.
Screening COc1cc2c(cc1OC)CN(C(=O)C1(c3ccccc3)CC1)CC2 returned CYP2C9 inhib 54*, CYP2C19 inhib 37, CYP2C19 act 0.6, CYP2C9 activ 0.5 and Measles CPE 4.

Screens: PubChem BioAssay, several laboratories
